# IL1B secr inh – blocks inflammasome-driven IL-1 beta release; activity change, % at 57.5 µM; 360,000 tested, 4.7% active; THP-1 LPS/ATP IL-1B secretion, AlphaLISA, 16 h; active compounds read low; in the data active means activity change below about -50%; inconclusive means mostly about -30% to -49%
#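 Secreted IL-1B measured by AlphaLISA bead assay after 16 h compound exposure of THP-1 cells; compounds (final up to 57.5 uM) added 1 h before LPS (250 ng/mL) and ATP (1.25 mM) stimulation; lower signal means less secretion.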
# Six1-Eya2 blk – blocks human Six1 binding to Eya2; AlphaScreen GST-Six1/His-Eya2 binding, biochemical; active compounds read low; AID 651725; Q15475+O00167; 360,000 tested, 0.56% active; activity change, % (no concentration beside the values); in the data active means activity change below about -65%; inconclusive means mostly about -30% to -63%
#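 AlphaScreen with GST-Six1 and His-Eya2 (5X mix: 250 nM and 500 nM), glutathione donor and nickel acceptor beads; buffer 50 mM Tris pH 8.0, 300 mM NaCl, 1 mM TCEP; 1 h at 37 C in the dark.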
# TDP1 cell CPT – growth inhibition of DT40 Tdp1-/-;hTDP1 cells with camptothecin (screen for TDP1 inhibitors); chicken DT40 Tdp1-/-;hTDP1 cells + 20 nM CPT, ATP luminescence, 48 h; Potency, µM (series often up to 46.2 µM), for inactives: at the highest dose activity change, negative = growth inhibition, most hits filed as inhibitors; 420,000 tested, 12% active; AID 686979; further: potency means the concentration at half of the fitted maximal effect; nearly all actives have a fitted effect of over 55% in size
#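 Chicken DT40 Tdp1-/- cells complemented with human TDP1, 400 cells/well, exposed to compounds plus 20 nM camptothecin for at least 48 h at 37 C; viability read as ATP content by CellTiter-Glo luminescence.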
# TDP1 block – blocks human tyrosyl-DNA phosphodiesterase 1; Q9NUW8; Potency, µM (highest dose often 130 µM), without a hit: top-dose activity change, negative = inhibition, most hits filed as inhibitors; 350,000 tested, 0.28% active; AID 485290; recombinant TDP1, AlphaScreen DNA substrate cleavage; further: potency means the concentration at half of the fitted maximal effect; nearly all actives have a fitted effect of over 40% in size
# Target sequence (Q9NUW8 whole entry, looked up): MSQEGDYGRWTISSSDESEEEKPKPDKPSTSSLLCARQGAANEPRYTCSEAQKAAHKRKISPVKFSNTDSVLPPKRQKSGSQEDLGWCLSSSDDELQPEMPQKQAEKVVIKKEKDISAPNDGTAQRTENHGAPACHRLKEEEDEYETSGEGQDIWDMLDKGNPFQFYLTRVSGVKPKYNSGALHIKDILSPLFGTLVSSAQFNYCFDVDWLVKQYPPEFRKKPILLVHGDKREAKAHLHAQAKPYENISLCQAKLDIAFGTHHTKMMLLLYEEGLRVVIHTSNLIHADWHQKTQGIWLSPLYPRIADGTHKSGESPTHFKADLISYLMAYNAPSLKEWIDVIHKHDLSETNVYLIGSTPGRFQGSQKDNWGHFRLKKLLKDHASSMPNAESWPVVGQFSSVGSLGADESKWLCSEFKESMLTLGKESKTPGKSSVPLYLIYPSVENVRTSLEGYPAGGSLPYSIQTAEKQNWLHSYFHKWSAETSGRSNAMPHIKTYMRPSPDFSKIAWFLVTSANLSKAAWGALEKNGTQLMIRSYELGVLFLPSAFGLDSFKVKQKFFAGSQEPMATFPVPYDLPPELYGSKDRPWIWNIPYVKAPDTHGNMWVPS
#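 AlphaScreen read-out: signal falls as enzyme removes the 3' tyrosine-FITC from a 5'-biotinylated DNA oligo (15 nM, 5 min, RT). Enzyme was E. coli-made recombinant Tdp1 at 1 nM, exposed to compound for 15 min beforehand; beads 10 ug/ml, 10 min.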
# DT40 TDP1 no CPT – qHTS for Inhibitors of human tyrosyl-DNA phosphodiesterase 1 (TDP1): qHTS in cells in absence of CPT; DT40 Tdp1-/- hTDP1 cells, no CPT, ATP luminescence, 48 h; Potency, µM (titrated, usually from 46.2 µM), without a hit: at the highest dose activity change, negative = growth inhibition, actives largely listed as inhibitors; 420,000 tested, 15% active; AID 686978, 2013; further: potency means the concentration at half of the fitted maximal effect; nearly all actives have a fitted effect of over 55% in size
#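 Chicken DT40 Tdp1-/- cells stably complemented with human TDP1 were seeded at 400 cells/well with DMSO in place of 20 nM camptothecin. After compound pinning, cells grew at least 48 hr at 37 °C; viability read by CellTiter-Glo luminescence.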
# CtBP-E1A blk – inhibitors of CtBP/E1A interaction | activity change, % (test concentration not listed) | AlphaScreen GST-E1A/His-CtBP binding, 1536-well; active compounds read low | 340,000 tested, 0.49% active | AID 651724; in the data active means activity change below about -65%; inconclusive means mostly about -30% to -63%
#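 GST-E1A and His-tagged CtBP (125 nM each as 5X stock) were preincubated with pin-transferred compound for 2 h at 37 °C in the dark, then glutathione donor and nickel acceptor beads were added for 1 h before AlphaScreen reading.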
# Starred values were filed as active, the others as inactive; ? = inconclusive; nt = no result shown. Compounds with a hit are over-represented: about 18% of the library has one in this group of screens. Unless noted, the call rests on the fitted dose curve; in most records, active means well fitted curve in the direction sought with a large enough effect; inconclusive means small, poorly fitted or top-dose-only effect, or another doubt; inactive means no such curve, though single readings can be large; an effect the other way counts as inactive or inconclusive. On the % scale 0 is the no-effect control and ±100 the full control effect.
SMILES,IL1B secr inh,Six1-Eya2 blk,TDP1 cell CPT,TDP1 block,DT40 TDP1 no CPT,CtBP-E1A blk
COc1ccccc1Cn1c(/C=C/c2ccccc2)nc2ccccc21,-80*,40,?,-8%,?,43
CC1=NC(=O)C(N=Nc2ccccc2C(=O)O)N1c1ccccc1 (centres undefined),36,-21,7.3µM*,2%,13µM*,-10
Cc1cccc(C)c1OCC(O)CNC(C)c1ccccc1 (centres undefined),?,11,3.7µM*,nt,5.2µM*,-3
COc1ccc(-c2nnc3n2N=C(c2ccc(OC)cc2OC)CS3)cc1,nt,nt,nt,17%,nt,nt
O=S(=O)(NCC(c1ccco1)N1CCN(c2ccc(F)cc2)CC1)c1cc(F)ccc1F (centres undefined),nt,nt,18µM*,5%,16µM*,nt
O=C(CSc1nc2ccc(Nc3nc(N4CCOCC4)nc(N4CCOCC4)n3)cc2s1)Nc1ccccc1Cl,0,3,21µM*,0%,?,5
C/C(=N\NC(=O)c1ccc(Cl)cc1)c1ccccn1,-92*,-90*,0.58µM*,1%,0.52µM*,?
CC(/C=N/NC(=O)c1cc(-c2cccnc2)nc2c1c(C)nn2-c1ccccc1)=C\c1ccccc1,0,4,18µM*,5%,13µM*,-3
COc1ccc(C(=O)Nc2cc(Cl)ccc2OC(=O)c2ccc(OC)cc2)cc1,-7,-2,?,2%,?,6
Oc1ccc(O)cc1,nt,nt,21µM*,4%,?,nt
O=C(NCc1ccc(Cl)cc1)c1cnc(N2CCCCC2)c2ccccc12,nt,nt,?,-7%,?,nt
Cc1c(N2C(=O)CS/C2=N\N=C\c2ccc(Cl)cc2)c(=O)n(-c2ccccc2)n1C,0,0,-14%,2%,-3%,3
CCN(CC)CCNC(=O)c1cc2c(=O)n(C)c3ccccc3c2n1C,?,-14,?,2%,?,-17
Cc1cccc(NCCC(=O)c2ccc(Br)cc2)c1,0,-17,23µM*,0%,23µM*,8
COc1ccc(C(=S)N2CCOCC2)cc1OC(=O)c1cc(OC)c(OC)c(OC)c1,41,-10,7%,nt,1%,-14
COC(=O)c1ccc(Nc2cc(C)nc3ccc(C)cc23)cc1,-93*,-9,15µM*,nt,21µM*,-11
CN1CCN(S(=O)(=O)c2cccc(C(=O)Nc3sc4c(c3-c3nc5ccccc5[nH]3)CCCC4)c2)CC1,42,1,15µM*,5%,13µM*,18
COc1cc2c(=O)c(S(=O)(=O)c3ccc(F)cc3)cn(Cc3ccccc3C)c2cc1OC,nt,nt,16µM*,4%,18µM*,nt
CC1(Cc2cn(CCC#N)c3ccccc23)OCCO1,17,0,-7%,-1%,-1%,0
COc1ccc(CCNC(=O)C(=O)c2cn(CC(=O)N3CCCC3)c3ccccc23)cc1OC,-30,-7,-9%,nt,21µM*,-5
CCCNC(=O)c1ccc(Cn2c(SCC(=O)NC(C)C)nc3ccccc3c2=O)cc1,nt,nt,-18%,5%,-5%,nt
Cc1ccc2c(c1)N(C(=O)CCC(=O)NCc1cccc(Cl)c1)CC(C)O2 (centres undefined),?,3,?,nt,16µM*,1
CCOC(=O)C[C@H]1c2cc(F)ccc2S(=O)(=O)N1c1ccccc1,28,6,?,nt,?,nt
CC(C)CCN(C(=S)Nc1cccc(F)c1)C(C)c1cccs1 (centres undefined),-2,2,?,-2%,1%,5
NC(=O)c1ccc(-n2nnnc2SCc2ccccc2)cc1,3,-3,-7%,5%,?,2
SMILES,IL1B secr inh,Six1-Eya2 blk,TDP1 cell CPT,TDP1 block,DT40 TDP1 no CPT,CtBP-E1A blk
COc1ccc(NC(=O)C(=O)NNC(=O)COc2ccc(Cl)cc2)c(OC)c1,-26,-15,-22%,4%,?,-26
CC(C)Oc1ccc(C(=O)Nc2ccc(N3CCCCC3)cc2)cc1,-2,-2,1%,4%,-17%,1
CC1CCC(NC(=O)COc2ccccc2C(N)=O)CC1 (centres undefined),13,4,?,1%,-1%,-2
Cc1ccc(C)c(NC(=O)COc2coc(CN3CCc4ccccc43)cc2=O)c1,-18,-10,-84%,-4%,12µM*,-3
C=C(C)c1cccc(C(C)(C)NC(=O)Nc2ccc(C)cn2)c1,-6,-8,18µM*,-4%,18µM*,0
COc1ccccc1NC(=O)c1ccc(NC(=O)C2COc3ccccc3O2)cc1 (centres undefined),-55*,4,?,8%,?,-3
C/C(CC(=O)NCc1ccco1)=N\NC(=O)CC#N,15,-7,0%,-3%,18%,-3
Cc1onc(-c2c(F)cccc2Cl)c1C(=O)NC(=S)Nc1c(C)n(C)n(-c2ccccc2)c1=O,3,-5,-2%,-2%,1%,0
CCOC(=O)C1CCCN(C(=O)c2ccc(OC)c(OC)c2)CC1 (centres undefined),28,0,-9%,nt,-7%,8
Cc1ccc(S(=O)(=O)N(C)c2ccc(OC(C)C(=O)N(C)c3ccccc3)cc2)cc1 (centres undefined),6,-4,15µM*,0%,18µM*,4
COc1ccc(NC(=O)Nc2ccc3c(c2)C(=O)N([C@H](C)CO)C[C@H](C)[C@@H](CN(C)C(=O)Nc2ccccc2)O3)cc1,-2,?,0%,4%,2%,-67*
Cc1cccc(Cn2c(N(C)Cc3ccccc3)nc3c2c(=O)[nH]c(=O)n3C)c1,-26,-8,?,5%,?,-7
COc1ccc(CCn2c(N)c(C(=O)NCc3ccco3)c3nc4ccccc4nc32)cc1,-86*,-13,12µM*,-5%,13µM*,-15
Cc1sc2ncn(CC(=O)N3CCN(c4ccccc4)CC3)c(=O)c2c1S(=O)(=O)N1CCOCC1,3,5,18%,4%,?,-7
CCOc1ccc(NC(=O)CSc2nc(-c3cccs3)cc(C(F)(F)F)c2C#N)cc1,nt,nt,-7%,-2%,-2%,nt
CCCCn1nnnc1C(CCc1ccccc1)N1CCN(C/C=C/c2ccccc2)CC1 (centres undefined),?,-7,?,nt,23µM*,-29
